# Assay results taken from the supplement of paper PMC12024529.
# Tested on: HEK293 WT BDD-FVIII-Gluc
# Assay: secreted FVIII-Gluc luciferase Z-score vs DMSO control; higher = more FVIII-Gluc secretion
# Details: 5 µM
# Protocol: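 Natural plant-compound library (480 compounds, ST catalogue IDs) screened on HEK293 cells stably expressing WT BDD-FVIII-Gaussia luciferase fusion at 5 µM. Secreted Gluc activity in the medium is given as a Z-score relative to DMSO controls.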
row,Structure (SMILES),secreted FVIII-Gluc luciferase Z-score
1,COc1cc2c(cc1OC)-c1c(OC)c(OC)cc3ccnc(c13)C2=O,-0.583
2,COc1c(O)cc2oc3cc(O)c(CC=C(C)C)c(O)c3c(=O)c2c1CC=C(C)C,0.316
3,COc1cc(CNC(=O)CCCCCCC(C)C)ccc1O,-0.541
4,COc1ccc2cc1Oc1ccc(cc1)C[C@H]1c3cc(c(OC)cc3CCN1C)Oc1c(OC)c(OC)cc3c1[C@H](C2)N(C)CC3,0.132
5,COc1ccc2oc(-c3cccc(OC)c3OC)cc(=O)c2c1,0.436
6,COc1cc2cc(Oc3ccc4ccc(=O)oc4c3)c(=O)oc2cc1OC(C)=O,0.744
7,COc1ccc2c3c1OC1C(O)C=CC(C=C2)C31CCN(C)C (stereo not given),-0.171
8,Cc1cc2nc3c(=O)[nH]c(=O)nc-3n(CC(O)C(O)C(O)CO)c2cc1C (stereo not given),0.252
9,O=C(N[C@H](CO)[C@H](O)c1ccc([N+](=O)[O-])cc1)C(Cl)Cl,0.907
10,CC1=CCC2(C)CCC(O)(C(C)C)C2C(OC(=O)c2ccc(O)cc2)C1 (stereo not given),0.752
11,COc1ccc2c(c1OC)C(Cc1ccccc1)N1CCc3cc4c(cc3C1=C2)OCO4 (stereo not given),0.115
12,C1CCN2C[C@H]3C[C@H](CN4CCCC[C@@H]34)[C@H]2C1,1.26
13,O=C(O)C1[C@H]2C[C@H]3c4[nH]c5ccccc5c4CCN3C[C@@H]2CC[C@@H]1O (stereo not given in full),0.257
14,C=C(C)[C@H]1CC=C(C)C(=O)C1,0.764
15,Cc1cc(=O)oc2cc(O[C@@H]3O[C@H](C(=O)O)[C@@H](O)[C@H](O)[C@H]3O)ccc12,0.123
16,Cc1c(-c2ccccc2)oc2cc(O)ccc2c1=O,-0.0243
17,CC/C=C\C/C=C\C/C=C\CCCCCCCC(=O)O,0.636
18,Cn1ccc(O)c(C#N)c1=O,0.00283
19,N[C@@H](Cc1ccc(O)cc1)C(=O)O,0.446
20,COC(=O)[C@H]1[C@H]2C[C@H]3c4[nH]c5ccccc5c4CCN3C[C@@H]2CC[C@@H]1O,-1.15

row,Structure (SMILES),secreted FVIII-Gluc luciferase Z-score
1,CC[C@H](/C=C/[C@@H](C)[C@H]1CC[C@H]2[C@@H]3CC=C4C[C@@H](O)CC[C@]4(C)[C@H]3CC[C@]12C)C(C)C,0.586
2,COc1cc([C@@H]2Oc3cc(C4Oc5cc(O)cc(O)c5C(=O)[C@H]4O)ccc3O[C@H]2CO)ccc1O (stereo not given in full),0.0424
3,O=c1c(O)c(-c2ccc(O)cc2)oc2ccc(O)cc12,0.433
4,Nc1nc2c(c(=O)[nH]1)N=C(CNc1ccc(C(=O)NC(CCC(=O)O)C(=O)O)cc1)CN2 (stereo not given),0.62
5,COc1ccc(-c2cc(=O)c3c(O)cc(O)cc3o2)cc1,0.381
6,O=c1cc(-c2ccccc2)oc2cc(O[C@@H]3O[C@H](CO)[C@@H](O)[C@H](O)[C@H]3O)c(O)c(O)c12,-0.188
7,Nc1ncnc2c1ncn2C1OC(CO)C(O)C1OP(=O)(O)O (stereo not given),-0.295
8,Cn1cnc2c1c(=O)[nH]c(=O)n2C,0.889
9,O=C(O)c1cc(=O)c2ccccc2[nH]1,0.496
10,C=C1C(=O)OC2C[C@@]3(C)CCCC(=C)[C@@H]3CC12 (stereo not given in full),-0.82
11,Nc1ncnc2c1ncn2[C@H]1C[C@H](O)[C@@H](COP(=O)(O)O)O1,0.376
12,COc1ccc([C@@H]2CC(=O)c3c(O)cc(O)cc3O2)cc1O,0.825
13,CN(C)[C@@H]1C(=O)C(C(=O)NCN2CCCC2)=C(O)[C@@]2(O)C(=O)C3=C(O)c4c(O)cccc4[C@@](C)(O)[C@H]3C[C@@H]12,0.407
14,C[C@H]1[C@H](C)CC[C@]2(C(=O)O)CC[C@]3(C)C(=CCC4[C@@]5(C)C[C@@H](O)[C@H](O)[C@@](C)(CO)[C@@H]5CC[C@]43C)[C@H]12 (stereo not given in full),-0.822
15,O=C1c2ccccc2C(=O)c2c1ccc(O)c2O,0.508
16,COc1ccc(-c2coc3ccc(OC4OC(COC(C)=O)C(OC(C)=O)C(OC(C)=O)C4OC(C)=O)cc3c2=O)cc1 (stereo not given),-1.1
17,C=C1CCC2C(C)(CC[C@@H](O)C2(C)C)C1COc1ccc2ccc(=O)oc2c1 (stereo not given in full),0.344
18,C=C(CO)C1Cc2c(ccc3c2OC2COc4cc(OC)c(OC)cc4C2C3=O)O1 (stereo not given),-1.91
19,CCOC(=O)C1=C[C@]2(CC)CCCN3CCc4c(n1c1ccccc41)[C@@H]32,0.132
20,OCC1OC(n2cnc3cncnc32)C(O)C1O (stereo not given),-0.247
